Data taken from the supplement of paper PMC10849652.
About 8,800 targets were measured; listed, in parts, are those with a hit and a random draw of the rest. About 0.5% of all pairs of compound and target were hits.

These targets were tested with Cc1cn(-c2cc(NC(=O)c3ccc(C)c(Nc4nccc(-c5cccnc5)n4)c3)cc(C(F)(F)F)c2)cn1 [nilotinib] (assay: log2 fold change, soluble protein after heating vs DMSO (PISA); higher = thermal stabilisation; K562 lysate, 10 uM; active = over 0.2 and 3.5 SD of the protein, either way, in both replicates (recomputed)).
Summary of the method: (§1)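 Following dounce homogenisation of K562 pellets in PBS pH 7.4 with 1 mM MgCl2, crude extract at 1 mg/mL protein was incubated for 30 min with 10 μM compound. Aliquots were then heated for 3 min over 48°C-58°C and pooled, NP-40 was added to 0.5% at 4°C, and soluble protein was recovered as the supernatant at 21,000xg for 90 min. Channel-sum-equalised TMTpro 16plex LC-MS/MS quantified this protein. Each value, from duplicates, is a log-two fold change in thermal stability relative to solvent controls.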

UniProt Q9H4H8, sequence (Q9H4H8 whole entry, looked up): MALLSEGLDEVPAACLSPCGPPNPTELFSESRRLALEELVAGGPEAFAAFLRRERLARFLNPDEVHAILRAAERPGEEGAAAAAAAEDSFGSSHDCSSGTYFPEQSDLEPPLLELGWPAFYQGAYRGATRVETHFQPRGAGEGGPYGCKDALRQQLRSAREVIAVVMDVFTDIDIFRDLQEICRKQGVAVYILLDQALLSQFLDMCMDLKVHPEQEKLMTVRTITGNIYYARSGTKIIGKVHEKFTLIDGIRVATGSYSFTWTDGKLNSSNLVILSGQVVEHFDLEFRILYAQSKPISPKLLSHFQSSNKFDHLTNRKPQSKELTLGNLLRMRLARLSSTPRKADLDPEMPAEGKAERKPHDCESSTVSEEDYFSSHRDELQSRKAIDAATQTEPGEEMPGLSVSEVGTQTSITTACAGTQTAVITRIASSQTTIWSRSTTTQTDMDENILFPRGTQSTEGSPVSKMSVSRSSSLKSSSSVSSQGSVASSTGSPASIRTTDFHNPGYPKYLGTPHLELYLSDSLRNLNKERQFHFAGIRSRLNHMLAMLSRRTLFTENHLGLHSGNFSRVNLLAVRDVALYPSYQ
UniProt Q14153, sequence (Q14153 whole entry, looked up): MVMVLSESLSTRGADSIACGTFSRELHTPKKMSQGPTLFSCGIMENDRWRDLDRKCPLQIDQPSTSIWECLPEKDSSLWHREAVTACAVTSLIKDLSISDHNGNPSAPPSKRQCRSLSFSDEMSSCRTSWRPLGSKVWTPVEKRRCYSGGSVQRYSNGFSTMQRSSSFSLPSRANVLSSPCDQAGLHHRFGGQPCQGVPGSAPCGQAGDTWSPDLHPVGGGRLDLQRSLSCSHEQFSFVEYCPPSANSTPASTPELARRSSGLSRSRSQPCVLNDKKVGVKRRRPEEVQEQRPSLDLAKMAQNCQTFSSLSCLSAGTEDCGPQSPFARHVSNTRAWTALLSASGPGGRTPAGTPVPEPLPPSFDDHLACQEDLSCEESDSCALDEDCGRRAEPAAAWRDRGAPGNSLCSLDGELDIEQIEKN
UniProt Q9NZJ0, sequence (Q9NZJ0 whole entry, looked up): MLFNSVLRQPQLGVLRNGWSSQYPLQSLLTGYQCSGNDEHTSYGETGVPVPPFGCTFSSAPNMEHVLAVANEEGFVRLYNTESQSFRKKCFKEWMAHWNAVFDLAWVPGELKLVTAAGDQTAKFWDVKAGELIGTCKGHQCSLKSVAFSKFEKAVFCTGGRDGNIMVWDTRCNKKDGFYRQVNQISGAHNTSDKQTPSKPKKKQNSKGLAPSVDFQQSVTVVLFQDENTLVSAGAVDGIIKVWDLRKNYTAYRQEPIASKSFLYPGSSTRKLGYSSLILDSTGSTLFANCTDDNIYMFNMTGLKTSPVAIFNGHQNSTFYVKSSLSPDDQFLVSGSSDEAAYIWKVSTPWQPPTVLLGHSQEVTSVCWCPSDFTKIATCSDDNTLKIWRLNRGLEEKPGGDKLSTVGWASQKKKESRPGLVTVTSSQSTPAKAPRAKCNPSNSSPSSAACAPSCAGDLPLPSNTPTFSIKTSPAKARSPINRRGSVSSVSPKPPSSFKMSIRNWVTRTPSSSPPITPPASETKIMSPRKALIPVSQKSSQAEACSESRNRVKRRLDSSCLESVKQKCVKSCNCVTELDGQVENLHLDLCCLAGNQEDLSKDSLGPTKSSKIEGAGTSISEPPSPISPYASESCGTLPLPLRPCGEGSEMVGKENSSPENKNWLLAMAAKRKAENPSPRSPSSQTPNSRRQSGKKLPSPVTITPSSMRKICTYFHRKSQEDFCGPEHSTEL
UniProt Q9Y6B2, sequence (Q9Y6B2 whole entry, looked up): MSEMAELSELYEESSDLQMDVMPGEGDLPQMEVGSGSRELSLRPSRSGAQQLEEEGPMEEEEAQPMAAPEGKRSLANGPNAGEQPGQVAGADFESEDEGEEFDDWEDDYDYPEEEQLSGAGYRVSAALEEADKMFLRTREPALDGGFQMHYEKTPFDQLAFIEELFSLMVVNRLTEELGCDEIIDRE
UniProt Q9Y2H6, sequence (Q9Y2H6 whole entry, looked up): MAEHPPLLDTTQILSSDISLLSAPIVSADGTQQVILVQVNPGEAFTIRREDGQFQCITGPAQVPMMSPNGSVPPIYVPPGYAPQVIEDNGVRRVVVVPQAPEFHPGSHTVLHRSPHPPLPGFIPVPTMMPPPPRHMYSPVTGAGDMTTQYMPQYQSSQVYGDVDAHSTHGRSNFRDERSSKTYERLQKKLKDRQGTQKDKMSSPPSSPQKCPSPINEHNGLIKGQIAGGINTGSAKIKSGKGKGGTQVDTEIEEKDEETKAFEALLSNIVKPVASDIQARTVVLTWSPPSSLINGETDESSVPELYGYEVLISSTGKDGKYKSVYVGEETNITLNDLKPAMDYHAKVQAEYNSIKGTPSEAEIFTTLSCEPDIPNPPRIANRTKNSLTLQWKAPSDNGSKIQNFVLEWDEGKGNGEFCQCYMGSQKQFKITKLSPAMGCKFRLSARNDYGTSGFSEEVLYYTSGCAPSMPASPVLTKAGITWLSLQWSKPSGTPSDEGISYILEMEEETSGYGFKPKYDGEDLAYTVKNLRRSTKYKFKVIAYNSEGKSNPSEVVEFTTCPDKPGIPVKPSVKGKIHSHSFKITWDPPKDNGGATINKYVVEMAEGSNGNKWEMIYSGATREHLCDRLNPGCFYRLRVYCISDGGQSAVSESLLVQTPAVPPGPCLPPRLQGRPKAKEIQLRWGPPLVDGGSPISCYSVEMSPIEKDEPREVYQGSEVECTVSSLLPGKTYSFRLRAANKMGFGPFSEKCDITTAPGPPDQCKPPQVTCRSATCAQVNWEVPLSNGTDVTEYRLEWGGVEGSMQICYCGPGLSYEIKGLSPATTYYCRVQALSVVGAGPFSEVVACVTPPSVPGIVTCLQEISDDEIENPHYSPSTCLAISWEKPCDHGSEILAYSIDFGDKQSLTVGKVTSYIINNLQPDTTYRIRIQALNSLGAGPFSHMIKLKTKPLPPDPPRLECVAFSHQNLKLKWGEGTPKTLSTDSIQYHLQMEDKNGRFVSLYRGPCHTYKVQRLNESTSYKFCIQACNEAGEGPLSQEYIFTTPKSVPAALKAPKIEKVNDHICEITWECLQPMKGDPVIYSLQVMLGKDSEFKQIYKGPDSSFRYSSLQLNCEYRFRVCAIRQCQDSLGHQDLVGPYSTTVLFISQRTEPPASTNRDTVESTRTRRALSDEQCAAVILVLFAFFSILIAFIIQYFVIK
UniProt P11171, sequence (P11171 whole entry, looked up): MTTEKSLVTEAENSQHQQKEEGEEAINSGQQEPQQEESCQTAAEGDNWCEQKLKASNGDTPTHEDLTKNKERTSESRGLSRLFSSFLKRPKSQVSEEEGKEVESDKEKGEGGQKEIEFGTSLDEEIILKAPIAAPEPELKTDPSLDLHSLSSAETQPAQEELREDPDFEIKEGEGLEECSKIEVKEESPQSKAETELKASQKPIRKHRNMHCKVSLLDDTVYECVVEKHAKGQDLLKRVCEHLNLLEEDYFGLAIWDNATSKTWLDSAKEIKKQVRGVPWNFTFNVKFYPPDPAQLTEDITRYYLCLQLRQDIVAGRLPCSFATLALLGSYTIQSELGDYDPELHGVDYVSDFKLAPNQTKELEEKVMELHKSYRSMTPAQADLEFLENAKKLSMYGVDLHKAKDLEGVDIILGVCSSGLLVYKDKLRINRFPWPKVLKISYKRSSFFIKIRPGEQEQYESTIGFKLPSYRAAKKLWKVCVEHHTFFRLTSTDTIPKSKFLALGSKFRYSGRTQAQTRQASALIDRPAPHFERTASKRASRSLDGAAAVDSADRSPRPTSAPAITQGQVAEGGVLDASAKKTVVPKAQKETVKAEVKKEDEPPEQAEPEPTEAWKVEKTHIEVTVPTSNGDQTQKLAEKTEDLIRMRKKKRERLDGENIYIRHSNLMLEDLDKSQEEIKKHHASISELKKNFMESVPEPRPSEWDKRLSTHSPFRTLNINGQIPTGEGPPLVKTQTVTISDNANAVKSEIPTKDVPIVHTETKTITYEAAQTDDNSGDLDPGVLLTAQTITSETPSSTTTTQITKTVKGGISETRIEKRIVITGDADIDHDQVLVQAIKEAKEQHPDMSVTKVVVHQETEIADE
UniProt P0C2W1, sequence (P0C2W1 whole entry, looked up): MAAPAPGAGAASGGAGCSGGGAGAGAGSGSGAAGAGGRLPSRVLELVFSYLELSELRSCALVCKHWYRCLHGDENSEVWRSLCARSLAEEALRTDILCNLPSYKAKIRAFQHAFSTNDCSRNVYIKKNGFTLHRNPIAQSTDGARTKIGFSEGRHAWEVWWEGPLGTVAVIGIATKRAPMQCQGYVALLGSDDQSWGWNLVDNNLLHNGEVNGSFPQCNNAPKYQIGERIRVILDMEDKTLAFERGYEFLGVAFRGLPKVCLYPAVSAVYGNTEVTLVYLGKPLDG
UniProt Q9NRW4, sequence (Q9NRW4 whole entry, looked up): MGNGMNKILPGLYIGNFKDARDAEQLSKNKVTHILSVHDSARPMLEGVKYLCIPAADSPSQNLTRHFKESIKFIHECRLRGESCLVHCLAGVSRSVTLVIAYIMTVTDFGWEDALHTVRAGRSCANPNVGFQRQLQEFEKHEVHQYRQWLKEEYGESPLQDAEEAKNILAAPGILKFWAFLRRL
UniProt P28676, sequence (P28676 whole entry, looked up): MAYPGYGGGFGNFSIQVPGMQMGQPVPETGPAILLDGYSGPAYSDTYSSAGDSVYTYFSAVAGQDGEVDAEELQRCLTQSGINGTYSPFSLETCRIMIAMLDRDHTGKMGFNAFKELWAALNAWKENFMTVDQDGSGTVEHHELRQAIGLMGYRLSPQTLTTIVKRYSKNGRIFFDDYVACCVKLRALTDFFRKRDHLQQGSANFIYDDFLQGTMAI
UniProt Q9UKR5, sequence (Q9UKR5 whole entry, looked up): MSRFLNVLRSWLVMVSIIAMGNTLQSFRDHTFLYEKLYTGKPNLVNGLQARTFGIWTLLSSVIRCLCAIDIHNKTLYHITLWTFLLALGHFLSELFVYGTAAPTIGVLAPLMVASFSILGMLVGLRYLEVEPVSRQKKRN

log2 fold change, inactive:
EIF2B5, A0A3B3ITK8 -0.455
FBXO45 (UniProt P0C2W1) 0.025
FNDC3A (UniProt Q9Y2H6) -0.057
EPB41 isoform 4 (UniProt P11171) 0.124
EID1 (UniProt Q9Y6B2) 0.067
FAM53B (UniProt Q14153) 0.015
FOXJ2 (UniProt Q9P0K8) 0.033
FBRSL1, A0A3B3IRR3 0.034
EIF3I (UniProt Q5TFK1) 0.108
GART (UniProt C9JZG2) -0.085
GAA (UniProt P10253) 0.058
EIF2AK3 (UniProt Q9NZJ5) 0.124
DUSP22 isoform 2 (UniProt Q9NRW4) -0.039
FAM83D (UniProt Q9H4H8) -0.042
DTL (UniProt Q9NZJ0) 0.005
EPN2 (UniProt I3L356) -0.248
FAT2 (UniProt Q9NYQ8) -0.086
GCA (UniProt P28676) 0.071

What follows are targets tested with Cc1nc(Nc2n[nH]c3c2CN(C(=O)N[C@H](CN(C)C)c2ccccc2)C3(C)C)c2sccc2n1 in the same assay as above.
Summary of the method: as §1

log2 fold change, inactive:
EIF2B5, A0A3B3ITK8 0.16
FBXO45 (UniProt P0C2W1) 0.028
FNDC3A (UniProt Q9Y2H6) -0.125
EPB41 isoform 4 (UniProt P11171) 0.044
EID1 (UniProt Q9Y6B2) 0.085
FAM53B (UniProt Q14153) 0.013
FOXJ2 (UniProt Q9P0K8) 0.29
FBRSL1, A0A3B3IRR3 0.022
EIF3I (UniProt Q5TFK1) -0.239
GART (UniProt C9JZG2) -0.033
GAA (UniProt P10253) 0.115
EIF2AK3 (UniProt Q9NZJ5) 0.012
DUSP22 isoform 2 (UniProt Q9NRW4) -0.073
FAM83D (UniProt Q9H4H8) 0.004
DTL (UniProt Q9NZJ0) -0.022
EPN2 (UniProt I3L356) 0.062
FAT2 (UniProt Q9NYQ8) 0.086
GCA (UniProt P28676) -0.11

These targets were tested with Cc1nc(Nc2ncc(C(=O)Nc3c(C)cccc3Cl)s2)cc(N2CCN(CCO)CC2)n1 [dasatinib] in the same assay as above.
Summary of the method: as §1

log2 fold change, inactive:
FAM111A (UniProt Q96PZ2) -0.097
EID1 (UniProt Q9Y6B2) -0.306
FAM53B (UniProt Q14153) 0.036
FOXJ2 (UniProt Q9P0K8) 0.056
FBRSL1, A0A3B3IRR3 0.01
FOXL2 (UniProt P58012) 0.023
ERG28 (UniProt Q9UKR5) 0.029
FYN (UniProt P06241) 0.02
EIF2AK3 (UniProt Q9NZJ5) -0.385
FLT4 (UniProt P35916) -0.202
DUSP22 isoform 2 (UniProt Q9NRW4) -0.022
FAM83D (UniProt Q9H4H8) -0.026
GC isoform 3 (UniProt P02774) 0.044
DTL (UniProt Q9NZJ0) 0.044
DYNC1I2 isoform 2 (UniProt Q13409) -0.058
GDE1 (UniProt Q9NZC3) 0.012
GABPB1 isoform 3 (UniProt Q06547) -0.086
EPB41, A0A2R8Y783 0.028
EWSR1 (UniProt H7BY36) -0.104

These targets were tested with Cc1ncc(-c2ccnc(Nc3ccc(S(C)(=O)=O)cc3)n2)n1C(C)C in the same assay as above.
Summary of the method: as §1

log2 fold change, inactive:
EIF2B5, A0A3B3ITK8 -0.134
FBXO45 (UniProt P0C2W1) -0.088
FNDC3A (UniProt Q9Y2H6) -0.293
EPB41 isoform 4 (UniProt P11171) -0.165
EID1 (UniProt Q9Y6B2) 0.05
FAM53B (UniProt Q14153) 0.004
FOXJ2 (UniProt Q9P0K8) 0.077
FBRSL1, A0A3B3IRR3 0.013
EIF3I (UniProt Q5TFK1) -0.035
GART (UniProt C9JZG2) 0.042
GAA (UniProt P10253) 0.267
EIF2AK3 (UniProt Q9NZJ5) -0.001
DUSP22 isoform 2 (UniProt Q9NRW4) 0.064
FAM83D (UniProt Q9H4H8) 0.008
DTL (UniProt Q9NZJ0) -0.052
EPN2 (UniProt I3L356) -0.291
FAT2 (UniProt Q9NYQ8) 0.014
GCA (UniProt P28676) 0.096
